Assay results taken from PubChem BioAssay (EPA / NIEHS).
Where “and” joins values, the source holds several entries; their conditions need not be identical. Equal values may be shown once. Records with an inconclusive call do not appear. Where a structure was tested more than once in an assay, its records may differ in their call. Calls of active or inactive are those of the source. How the source made its calls: active means hit-call score of the fitted dose curve at least 0.9, where 1 is the maximum; inconclusive means response in the unintended direction; inactive means score below 0.9.

Columns and labels:
[1] = TOX21_p53_BLA_p5_viability: Viability Assessment in the Tox21 HCT-116 p53 Agonism Beta-lactamase Assay, Phase 5 (AID 2283600)
Procedure, shortened: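 Viability is taken from cellular ATP content, measured by luciferase luminescence in the same wells after the beta-lactamase ratio read. Cells are seeded at 4000 per well and exposed to DMSO-dissolved compounds, diluted 217-fold, for 16 h.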

[2] = target: Cellular tumor antigen p53 (Homo sapiens) (UniProt P04637); assay: TOX21_p53_BLA_p4_ratio: Tox21 HCT-116 p53 Agonism Beta-lactamase Assay, Ratio, Phase 4 (AID 2283601)
Procedure, shortened: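 HCT-116 p53 beta-lactamase reporter cells (4000/well) preincubated 5 h, then compound (217-fold dilution of DMSO stock) for 16 h at 37C. CCF4-AM substrate added 2 h at room temperature; 460/530 nm emission ratio fitted upward versus DMSO.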

[3] = Tanguay_ZF_120hpf_MORT_legacy: (Legacy) Oregon State University Tanguay Lab 120 Hour Post-fertilization zebrafish Assay for Mortality (AID 2283633);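 on AC50: fitted as increase in binary mortality versus DMSO negative control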
Procedure, shortened: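 Mortality endpoint from a multiplexed whole-embryo zebrafish screen. Dechorionated wild-type embryos received compound at 6 hpf and remained under static exposure at 28C until 120 hpf, with death noted as a present/absent call.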

[4] = Tanguay_ZF_120hpf_YSE_legacy: (Legacy) Oregon State University Tanguay Lab 120 Hour Post-fertilization zebrafish Assay for Yolk Sac Edema (AID 2283634);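 on AC50: actives raise the incidence of yolk sac edema above the DMSO baseline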
Procedure, shortened: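 Readout: presence or absence of yolk sac edema at 120 hpf, fitted upward against DMSO controls. Exposure ran statically from 6 hpf in dechorionated embryos kept at 28C.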

[5] = Tanguay_ZF_120hpf_AXIS_legacy: (Legacy) Oregon State University Tanguay Lab 120 Hour Post-fertilization zebrafish Assay for Body Axis Malformation (AID 2283635);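 on AC50: potency for an increased fraction of larvae scored with body axis malformation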
Procedure, shortened: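 Static 6–120 hpf chemical exposure of dechorionated wild-type 5D zebrafish, one per well at 28C; morphology endpoint scored binary at 120 hpf relative to DMSO control.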

[6] = Tanguay_ZF_120hpf_EYE_legacy: (Legacy) Oregon State University Tanguay Lab 120 Hour Post-fertilization zebrafish Assay for Eye Malformation (AID 2283636);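 further: binary presence or absence of eye malformation scored by brightfield in 120 hpf larvae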
Procedure, shortened: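 5D wild-type embryos, pronase-dechorionated at 4 hpf; static exposure 6–120 hpf, 28C, dark; DMSO 0.64% final; 5uM trimethyltin chloride positive control. Binary eye-defect scoring at 120 hpf; dead embryos not scored.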

[7] = Tanguay_ZF_120hpf_SNOU_legacy: (Legacy) Oregon State University Tanguay Lab 120 Hour Post-fertilization zebrafish Assay for Snout Malformation (AID 2283637)
Procedure, shortened: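 Binary brightfield scoring of snout malformation at 120 hpf. Dechorionated 5D wild-type embryos, one per well, static exposure from 6 hpf at 28C, sealed and dark; final DMSO 0.64% (vol/vol), DMSO as baseline; 5uM trimethyltin chloride positive control.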

[8] = Tanguay_ZF_120hpf_JAW_legacy: (Legacy) Oregon State University Tanguay Lab 120 Hour Post-fertilization zebrafish Assay for Jaw Malformation (AID 2283638);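 on AC50: active means more embryos with jaw malformation than DMSO controls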
Procedure, shortened: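 Static waterborne exposure of dechorionated wild-type (Tropical 5D) zebrafish from 6 to 120 hpf at 28C, 0.64% DMSO vehicle; 5uM trimethyltin chloride served as positive control. Jaw morphology recorded as binary at 120 hpf.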

[9] = Tanguay_ZF_120hpf_OTIC_legacy: (Legacy) Oregon State University Tanguay Lab 120 Hour Post-fertilization zebrafish Assay for Otic Vesicle Malformation (AID 2283639)
Procedure, shortened: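 Wild-type zebrafish larvae, whole-embryo exposure from early stage to 120 hpf at 28C. Binary brightfield scoring of otic vesicle morphology, fitted in the positive direction against the DMSO baseline.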

[10] = Tanguay_ZF_120hpf_PE_legacy: (Legacy) Oregon State University Tanguay Lab 120 Hour Post-fertilization zebrafish Assay for Pericardial Edema (AID 2283640);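 on AC50: potency for increased incidence of pericardial edema versus DMSO baseline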
Procedure, shortened: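 Read-out is the presence or absence of pericardial edema at 120 hpf under brightfield, with gain of signal fitted against DMSO controls. Larvae (5D wild-type) were statically exposed at 28C with 0.64% final DMSO.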

Measured: AC50

Chain of Cellular tumor antigen p53 (Homo sapiens) (P04637 whole entry, looked up): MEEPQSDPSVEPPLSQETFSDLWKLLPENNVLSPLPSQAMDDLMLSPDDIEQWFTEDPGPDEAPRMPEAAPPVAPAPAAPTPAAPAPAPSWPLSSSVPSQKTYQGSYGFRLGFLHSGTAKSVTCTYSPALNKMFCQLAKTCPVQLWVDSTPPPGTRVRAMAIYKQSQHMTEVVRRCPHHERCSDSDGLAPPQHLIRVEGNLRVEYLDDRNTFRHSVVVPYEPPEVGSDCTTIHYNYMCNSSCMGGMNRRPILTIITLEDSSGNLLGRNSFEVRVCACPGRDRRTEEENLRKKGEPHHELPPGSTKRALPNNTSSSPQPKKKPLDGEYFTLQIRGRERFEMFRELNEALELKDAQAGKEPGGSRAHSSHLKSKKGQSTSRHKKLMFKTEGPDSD

CCOc1ccc2c(c1)C(C)=CC(C)(C)N2
active: [2] 76.6 µM | [7] 19.4 µM | [8] 15.9 µM
inactive: [1] | [2] | [3] | [4] | [5] | [6] | [9] | [10]

CC(C)c1ccc(C(=O)N=C(N)N)cc1S(C)(=O)=O
inactive: [1] | [2] | [3] | [4] | [5] | [6] | [7] | [8] | [9]

CC(C)(C)c1cc(O)c(C(C)(C)C)cc1O
active: [3] 11 µM | [4] 25.7 µM | [5] 25.7 µM | [7] 35.6 µM | [8] 47.5 µM | [10] 34.3 µM
inactive: [1] | [2] | [6] | [9]

COC(=O)c1ccc(O)cc1
inactive: [1] | [2] | [3] | [4] | [5] | [6] | [7] | [8]

O=c1[nH]cc(F)c(=O)[nH]1
inactive: [1] | [3] | [5] | [6] | [7] | [8] | [9]
active: [1] 1.68 µM | [2] 3.73 µM and 4.64 µM and 5.42 µM

Cc1ccc(C(C)C)c(O)c1
inactive: [1] | [2] | [3] | [4] | [6] | [7] | [9]
active: [2] 86.6 µM

CNC(=O)[C@H]1O[C@@H](n2cnc3c(NCc4cc(Cl)ccc4OCc4cc(C)no4)ncnc32)[C@H](O)[C@@H]1N
inactive: [1] | [2] | [3] | [4] | [5] | [7] | [8] | [9] | [10]

CC(=O)OC/C=C(\C)CCC=C(C)C
inactive: [1] | [2] | [3] | [4] | [5] | [6] | [7] | [8] | [10]

CCCCCCCCCCO
inactive: [1] | [2] | [3] | [4] | [5] | [6] | [7] | [8] | [9] | [10]

O=c1c(O)c(-c2ccc(O)c(O)c2)oc2cc(O)cc(O)c12
inactive: [1] | [3] | [4] | [7] | [8] | [9]
active: [2] 22.8 µM [middle of 4 runs]

O=C(O)CCCCC(=O)O
inactive: [1] | [2] | [3] | [4] | [6] | [7] | [8] | [9]

CCOC(=O)CCC(=O)OCC
inactive: [1] | [2] | [3] | [4] | [6] | [7] | [8] | [9]

Cc1ccc(N(C)C)cc1
inactive: [1] | [2] | [3] | [4] | [6] | [7] | [8]

CC(=O)Oc1ccccc1C(=O)O
inactive: [1] | [2] | [3] | [4] | [7] | [8] | [10]

COc1ccc2c(c1)c(CC(=O)O)c(C)n2C(=O)c1ccc(Cl)cc1
inactive: [1] | [2] | [3] | [5] | [6] | [7] | [9] | [10]

CCCCCCCC=O
inactive: [1] | [2] | [3] | [4] | [6] | [7] | [8] | [9] | [10]

Nc1ccccc1N
active: [4] 46.3 µM | [8] 49.4 µM | [10] 10.5 µM
inactive: [1] | [2] | [3] | [6] | [7] | [9]

CCCCCCOCCO
inactive: [1] | [2] | [3] | [4] | [6] | [7] | [8] | [9] | [10]

Oc1ccc2ccccc2c1N=Nc1ccccc1
inactive: [1] | [2] | [3] | [6] | [9]
active: [4] 43.7 µM | [7] 43.8 µM | [8] 9.73 µM

Cc1c(C(=O)O)c(O)cc2c1C(=O)c1c(O)c([C@@H]3O[C@H](CO)[C@@H](O)[C@H](O)[C@H]3O)c(O)c(O)c1C2=O
inactive: [1] | [2] | [3] | [4] | [6] | [7] | [8] | [10]

COc1cc(C=O)ccc1O
inactive: [1] | [2] | [3]
active: [4] 43.3 µM | [6] 60.5 µM | [7] 36.6 µM | [8] 35.3 µM | [9] 59.2 µM
